High-throughput results: PubChem, National Center for Advancing Translational Sciences (NCATS)
Compounds with a hit are over-represented: about 6.1% of the library has one in this group of screens.
DRD3 agonist – activates the human D3 dopamine receptor; 410,000 tested, 0.58% active; P35462; max activation, %; AID 652048; D3R DiscoveRx beta-arrestin cells, luminescence, 90 min; in the data active = max activation above about 30%
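Cells at 1500/well, incubated overnight, then treated with pinned compounds (dopamine as control) for 90 min at 37 degrees C. DiscoveRx reagent added for 30 - 60 minutes at room temperature; luminescence read.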
D1 potentiator – enhances dopamine response at the human D1 receptor | 360,000 tested, 0.036% active | HEK293 TREx D1 cells, calcium flux, dopamine EC20 potentiation | P21728 | potentiation, % at 10 µM; in the data active = potentiation above about 30%
Target sequence (P21728 whole entry, looked up): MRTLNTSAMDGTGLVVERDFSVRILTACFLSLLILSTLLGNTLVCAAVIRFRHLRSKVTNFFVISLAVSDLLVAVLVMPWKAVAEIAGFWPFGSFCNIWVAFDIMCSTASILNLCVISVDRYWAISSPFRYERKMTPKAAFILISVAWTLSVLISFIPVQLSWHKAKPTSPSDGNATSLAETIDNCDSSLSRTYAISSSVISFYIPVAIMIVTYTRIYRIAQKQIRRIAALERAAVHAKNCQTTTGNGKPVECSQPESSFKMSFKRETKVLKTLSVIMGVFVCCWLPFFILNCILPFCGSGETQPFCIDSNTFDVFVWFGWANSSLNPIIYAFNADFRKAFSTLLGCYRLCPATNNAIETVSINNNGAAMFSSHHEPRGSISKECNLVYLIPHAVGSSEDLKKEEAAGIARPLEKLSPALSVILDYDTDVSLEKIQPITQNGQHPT
DRD3 antagonist – antagonists of human D3 dopamine receptor; D3R cells, DiscoveRx beta-arrestin luminescence, antagonist mode; stronger effect = lower value; max response, negative = inhibition, %; 360,000 tested, 2.5% active; AID 652054; in the data active = max response below about -50%; inconclusive = no clear call, values can overlap the other calls
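Cells expressing the human receptor were seeded at 1500 cells/well, incubated overnight at 37 degrees C in 5% CO2, then exposed to library compounds with dopamine controls for 90 minutes at 37 degrees C before luminescent detection.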
D1 antagonist – antagonists of human D1 dopamine receptor. P21728. HEK293 TREx D1 cells, calcium flux, dopamine EC80; stronger effect = lower value. activity change, negative = inhibition, % at 10 µM. 360,000 tested, 3.2% active. AID 504652; in the data active = activity change below about -30%
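Compound effects on dopamine-evoked calcium signalling were measured in tetracycline-induced HEK293 Trex D1 cells. Dopamine at EC80 followed a 180 s compound pre-read, and fluorescence was tracked kinetically for 180 s more.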
D1 ag – human D1 receptor agonism | P21728 | HEK293 T-REx D1 cells, calcium flux, agonist mode | activation, % at 2 µM | 360,000 tested, 1% active; in the data active = activation above about 30%
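Agonism was scored from calcium flux recorded over 180 s (1 read/s) after pintool compound addition, following a 10-cycle baseline. Cells were inducible force-coupled HEK293 TREx D1, plated overnight at 30 C and loaded with no-wash calcium dye.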
Numbers stand for hits; i = inactive; ? = inconclusive; nt = no result given.

SMILES	DRD3 agonist	D1 potentiator	DRD3 antagonist	D1 antagonist	D1 ag
COc1cc(Cl)c(C)cc1NC(=O)CNC(C)c1ccccc1OC (stereo unspecified)	i	i	i	i	i
CCOC(=O)c1c(-c2ccccc2)oc2ccc(N(C(C)=O)S(=O)(=O)c3ccc(CC)cc3)cc12	i	i	nt	i	i
O=C1CSC(c2cccnc2)N1c1cccc(Cl)c1 (stereo unspecified)	i	i	i	i	i
CC1c2cc3c(cc2CCN1C(=O)c1ccc(Br)cc1)OCCCO3 (stereo unspecified)	i	i	i	-47.2	i
CC(C)c1ccc(CNCCSc2nnnn2-c2ccccc2)cc1	i	i	nt	i	55.7
CN(Cc1ccco1)c1ncnc2ccc(-c3cccc(Cl)c3)cc12	nt	i	nt	i	i
Cc1c(NC(=O)Cc2ccc(Cl)cc2)cccc1-c1nc2cccnc2s1	i	i	nt	i	i
O=C(CN1C(=O)/C(=C\c2ccccc2Cl)Sc2ccccc21)NCCCN1CCOCC1	i	i	i	i	i
N[C@@H](CSCCCO)C(=O)O	i	nt	nt	nt	nt
O=C(NCc1nnc(-c2nc3ccccc3[nH]2)o1)C1CCCCC1	nt	i	nt	i	i
Cc1ccc(C2/C(=C(\O)c3c(C)nc4ccccn34)C(=O)C(=O)N2CCN(C)C)o1 (stereo unspecified)	43	i	i	i	i
O=C(CCCn1c(=O)[nH]c2ccsc2c1=O)N1CCN(c2cccc(C(F)(F)F)c2)CC1	i	i	nt	i	i
Cc1ccccc1OCCSc1nc2ccc(NC(=O)c3cccc(F)c3)cc2s1	i	i	nt	i	i
COc1cccc(CNC(=O)CCC2CCCN(C(=O)c3cccc(Cl)c3)C2)c1 (stereo unspecified)	41.8	i	i	i	i
COc1ccc(CNC(=O)COC(=O)CCCOc2ccc(Cl)cc2Cl)cc1	i	i	i	i	30.7
COc1ccccc1NC(=O)c1oc2ccccc2c1NC(=O)c1cccc(OC)c1OC	i	i	nt	i	i
CCSc1nnc(-c2ccncc2)o1	i	i	i	i	i
N#CCC1c2ccccc2CCN1C(=O)Nc1ccc(C(F)(F)F)cc1 (stereo unspecified)	i	i	-94	i	i
Cc1ccc(NC(=O)Cn2c(=O)n(-c3ccccc3)c(=O)c3ccc(C(=O)NCc4ccc5c(c4)OCO5)cc32)c(C)c1	i	i	nt	i	i
C=CCn1cccc(/C=C/C(=O)c2ccc(C(C)(C)C)cc2)c1=S	i	i	-60	i	i
O=[N+]([O-])c1ccc(Cl)c(-c2ccc(/C=N/n3cnnc3)o2)c1	i	i	i	-42	i
Cc1cccc(Oc2ccccc2NC(=O)CSCC(=O)Nc2cc(C)on2)c1	i	i	i	-44	i
CCCCn1cc(S(=O)(=O)c2ccc(OC)cc2)c(=O)c2cc(F)c(F)cc21	i	i	nt	-38.8	i
CCOC(=O)C1CCN(c2ncnc3c2cnn3-c2ccc(Cl)cc2)CC1	i	i	i	i	i
COC(=O)c1ccc(NC(=O)Nc2ccc(F)cc2)cc1	i	i	i	-36.3	i
SMILES	DRD3 agonist	D1 potentiator	DRD3 antagonist	D1 antagonist	D1 ag
Cc1ccc2cccc(NC(=O)c3ccc(C#N)cc3F)c2n1	i	i	nt	i	i
O=C(COc1ccc(Br)cc1)NNC(=S)NCc1ccccc1	i	i	-67.6	i	i
COc1ccc(S(=O)(=O)N(Cc2nc(-c3ccc(Cl)cc3)no2)C2CCCCC2)cc1	i	i	nt	i	i
COc1ccc(Cc2nnc(NC(=O)CSc3ccc(C)cc3)s2)cc1OC	i	i	i	i	224
COc1cc(/C=C2\CC(C(C)(C)C)C/C(=C\c3cc(OC)c(OC)c(OC)c3)C2=O)cc(OC)c1OC (stereo unspecified)	i	i	i	i	32.0
COc1ccc(C(=O)N2c3ccccc3C(C)(c3ccc(Cl)cc3)CC2(C)C)cc1 (stereo unspecified)	i	i	nt	i	i
O=C1c2ccccc2C(=O)N1CCc1c(-c2[nH]c3ccccc3c2CCN2C(=O)c3ccccc3C2=O)[nH]c2ccccc12	i	nt	i	nt	nt
COCCCNc1nc2c(S(=O)(=O)c3ccc(C)c(C)c3)nnn2c2ccc(Cl)cc12	i	i	nt	-66	i
Cc1ccc(CCNC(=O)c2cc(S(=O)(=O)N3CCCC3)cn2C)cc1	i	i	-145	i	i
COc1ccc(Nc2nc(N3CCCC3)nc(N3CCCC3)n2)c(OC)c1	146	i	i	i	i
COc1ccc(-n2nc(C(=O)c3cccs3)cc(-c3nc4ccccc4[nH]3)c2=N)cc1	i	i	-56	i	i
COc1ccccc1-c1noc(CCCC(=O)Nc2cc(C)ccc2C)n1	i	i	nt	i	i
